# Experimental data taken from article PMC11062922 (Nature Chemical Biology, 2023).
# Like-named read-outs stand apart in the source and are kept apart here.
# Key:
# Details in all cases: read-out: apparent Kd, n = 1
# [1] = system: MAP2K2
# [2] = system: MAP2K6
# [3] = system: MAP4K2
# [4] = compound concentrations:100 nM and 1000 nM (sheet 'Lestaurtinib' of Supplementary Table 1),run:Lestaurtinib_02752_R3,Plate:MR025
# [5] = compound concentrations:100 nM and 1000 nM (sheet 'Lestaurtinib' of Supplementary Table 1),run:Lestaurtinib_02765_R1,Plate:MR026
# [6] = compound concentrations:100 nM and 1000 nM (sheet 'Lestaurtinib' of Supplementary Table 1),run:Lestaurtinib_02768_R1,Plate:MR028
# [7] = compound concentrations:100 nM and 1000 nM (sheet 'Lestaurtinib' of Supplementary Table 1),run:Lestaurtinib_02795_R1,Plate:MR022
# [8] = compound concentrations:100 nM and 1000 nM (sheet 'Lestaurtinib' of Supplementary Table 1),run:Lestaurtinib_02802_R2,Plate:MR029
# [9] = compound concentrations:100 nM and 1000 nM (sheet 'Lestaurtinib' of Supplementary Table 1),run:Lestaurtinib_02802_R3,Plate:MR029
# [10] = compound concentrations:100 nM and 1000 nM (sheet 'Lestaurtinib' of Supplementary Table 1),run:Lestaurtinib_03252_R2,Plate:MR032
# [11] = compound concentrations:100 nM and 1000 nM (sheet 'Lestaurtinib' of Supplementary Table 1),run:Lestaurtinib_02339_R2,Plate:MR001
# [12] = compound concentrations:100 nM and 1000 nM (sheet 'Lestaurtinib' of Supplementary Table 1),run:Lestaurtinib_02364_R2,Plate:MR002
substance,measurement,setting,value
Lestaurtinib,potency estimated from few doses,[1]; [4],1310 nM
same,potency estimated from few doses,[1]; [5],722 nM
same,potency estimated from few doses,"[1]; compound concentrations:100 nM and 1000 nM (sheet 'Lestaurtinib' of Supplementary Table 1),run:Lestaurtinib_02766_R2,Plate:MR027",959 nM
same,potency estimated from few doses,"[1]; compound concentrations:100 nM and 1000 nM (sheet 'Lestaurtinib' of Supplementary Table 1),run:Lestaurtinib_02766_R3,Plate:MR027",1320 nM
same,potency estimated from few doses,[1]; [6],1590 nM
same,potency estimated from few doses,[1]; [7],925 nM
same,potency estimated from few doses,"[1]; compound concentrations:100 nM and 1000 nM (sheet 'Lestaurtinib' of Supplementary Table 1),run:Lestaurtinib_02795_R2,Plate:MR022",722 nM
same,potency estimated from few doses,[1]; [8],958 nM
same,potency estimated from few doses,[1]; [9],1490 nM
same,potency estimated from few doses,"[1]; compound concentrations:100 nM and 1000 nM (sheet 'Lestaurtinib' of Supplementary Table 1),run:Lestaurtinib_02896_R2,Plate:MR030",744 nM
same,potency estimated from few doses,"[1]; compound concentrations:100 nM and 1000 nM (sheet 'Lestaurtinib' of Supplementary Table 1),run:Lestaurtinib_02896_R3,Plate:MR030",804 nM
same,potency estimated from few doses,"[1]; compound concentrations:100 nM and 1000 nM (sheet 'Lestaurtinib' of Supplementary Table 1),run:Lestaurtinib_03172_R3,Plate:MR031",475 nM
same,potency estimated from few doses,[1]; [10],790 nM
same,potency estimated from few doses,"[1]; compound concentrations:100 nM and 1000 nM (sheet 'Lestaurtinib' of Supplementary Table 1),run:Lestaurtinib_03260_R2,Plate:MR033",1600 nM
same,potency estimated from few doses,[2]; [11],162 nM
same,potency estimated from few doses,"[2]; compound concentrations:100 nM and 1000 nM (sheet 'Lestaurtinib' of Supplementary Table 1),run:Lestaurtinib_02339_R3,Plate:MR001",96.9 nM
same,potency estimated from few doses,[2]; [12],135 nM
same,potency estimated from few doses,"[2]; compound concentrations:100 nM and 1000 nM (sheet 'Lestaurtinib' of Supplementary Table 1),run:Lestaurtinib_02367_R1,Plate:MR003",158 nM
same,potency estimated from few doses,"[2]; compound concentrations:100 nM and 1000 nM (sheet 'Lestaurtinib' of Supplementary Table 1),run:Lestaurtinib_02367_R2,Plate:MR003",190 nM
same,potency estimated from few doses,"[2]; compound concentrations:100 nM and 1000 nM (sheet 'Lestaurtinib' of Supplementary Table 1),run:Lestaurtinib_02367_R3,Plate:MR003",165 nM
same,potency estimated from few doses,"[2]; compound concentrations:100 nM and 1000 nM (sheet 'Lestaurtinib' of Supplementary Table 1),run:Lestaurtinib_02381_R1,Plate:MR004",175 nM
same,potency estimated from few doses,"[2]; compound concentrations:100 nM and 1000 nM (sheet 'Lestaurtinib' of Supplementary Table 1),run:Lestaurtinib_02407_R2,Plate:MR005",137 nM
same,potency estimated from few doses,"[2]; compound concentrations:100 nM and 1000 nM (sheet 'Lestaurtinib' of Supplementary Table 1),run:Lestaurtinib_02422_R3,Plate:MR006",151 nM
same,potency estimated from few doses,"[2]; compound concentrations:100 nM and 1000 nM (sheet 'Lestaurtinib' of Supplementary Table 1),run:Lestaurtinib_02437_R1,Plate:MR007",184 nM
same,potency estimated from few doses,"[2]; compound concentrations:100 nM and 1000 nM (sheet 'Lestaurtinib' of Supplementary Table 1),run:Lestaurtinib_02437_R2,Plate:MR007",189 nM
same,potency estimated from few doses,"[2]; compound concentrations:100 nM and 1000 nM (sheet 'Lestaurtinib' of Supplementary Table 1),run:Lestaurtinib_02437_R3,Plate:MR007",22.9 nM
same,potency estimated from few doses,"[2]; compound concentrations:100 nM and 1000 nM (sheet 'Lestaurtinib' of Supplementary Table 1),run:Lestaurtinib_02438_R3,Plate:MR008",132 nM
same,potency estimated from few doses,"[2]; compound concentrations:100 nM and 1000 nM (sheet 'Lestaurtinib' of Supplementary Table 1),run:Lestaurtinib_02443_R2,Plate:MR009",140 nM
same,potency estimated from few doses,"[2]; compound concentrations:100 nM and 1000 nM (sheet 'Lestaurtinib' of Supplementary Table 1),run:Lestaurtinib_02473_R1,Plate:MR010",176 nM
same,potency estimated from few doses,"[2]; compound concentrations:100 nM and 1000 nM (sheet 'Lestaurtinib' of Supplementary Table 1),run:Lestaurtinib_02473_R2,Plate:MR010",144 nM
same,potency estimated from few doses,"[2]; compound concentrations:100 nM and 1000 nM (sheet 'Lestaurtinib' of Supplementary Table 1),run:Lestaurtinib_02482_R1,Plate:MR011",212 nM
same,potency estimated from few doses,"[2]; compound concentrations:100 nM and 1000 nM (sheet 'Lestaurtinib' of Supplementary Table 1),run:Lestaurtinib_02482_R3,Plate:MR011",254 nM
same,potency estimated from few doses,"[2]; compound concentrations:100 nM and 1000 nM (sheet 'Lestaurtinib' of Supplementary Table 1),run:Lestaurtinib_02487_R1,Plate:MR012",142 nM
same,potency estimated from few doses,"[2]; compound concentrations:100 nM and 1000 nM (sheet 'Lestaurtinib' of Supplementary Table 1),run:Lestaurtinib_02487_R2,Plate:MR012",190 nM
same,potency estimated from few doses,"[2]; compound concentrations:100 nM and 1000 nM (sheet 'Lestaurtinib' of Supplementary Table 1),run:Lestaurtinib_02487_R3,Plate:MR012",157 nM
same,potency estimated from few doses,"[2]; compound concentrations:100 nM and 1000 nM (sheet 'Lestaurtinib' of Supplementary Table 1),run:Lestaurtinib_02496_R1,Plate:MR013",146 nM
same,potency estimated from few doses,"[2]; compound concentrations:100 nM and 1000 nM (sheet 'Lestaurtinib' of Supplementary Table 1),run:Lestaurtinib_02496_R2,Plate:MR013",132 nM
same,potency estimated from few doses,"[2]; compound concentrations:100 nM and 1000 nM (sheet 'Lestaurtinib' of Supplementary Table 1),run:Lestaurtinib_02566_R1,Plate:MR014",207 nM
same,potency estimated from few doses,"[2]; compound concentrations:100 nM and 1000 nM (sheet 'Lestaurtinib' of Supplementary Table 1),run:Lestaurtinib_02566_R2,Plate:MR014",121 nM
same,potency estimated from few doses,"[2]; compound concentrations:100 nM and 1000 nM (sheet 'Lestaurtinib' of Supplementary Table 1),run:Lestaurtinib_02572_R2,Plate:MR015",149 nM
same,potency estimated from few doses,"[2]; compound concentrations:100 nM and 1000 nM (sheet 'Lestaurtinib' of Supplementary Table 1),run:Lestaurtinib_02572_R3,Plate:MR015",193 nM
same,potency estimated from few doses,"[2]; compound concentrations:100 nM and 1000 nM (sheet 'Lestaurtinib' of Supplementary Table 1),run:Lestaurtinib_02577_R2,Plate:MR016",158 nM
same,potency estimated from few doses,"[2]; compound concentrations:100 nM and 1000 nM (sheet 'Lestaurtinib' of Supplementary Table 1),run:Lestaurtinib_02584_R3,Plate:MR017",243 nM
same,potency estimated from few doses,"[2]; compound concentrations:100 nM and 1000 nM (sheet 'Lestaurtinib' of Supplementary Table 1),run:Lestaurtinib_02601_R1,Plate:MR018",172 nM
same,potency estimated from few doses,"[2]; compound concentrations:100 nM and 1000 nM (sheet 'Lestaurtinib' of Supplementary Table 1),run:Lestaurtinib_02601_R3,Plate:MR018",321 nM
same,potency estimated from few doses,"[2]; compound concentrations:100 nM and 1000 nM (sheet 'Lestaurtinib' of Supplementary Table 1),run:Lestaurtinib_02606_R2,Plate:MR019",140 nM
same,potency estimated from few doses,"[2]; compound concentrations:100 nM and 1000 nM (sheet 'Lestaurtinib' of Supplementary Table 1),run:Lestaurtinib_02606_R3,Plate:MR019",180 nM
same,potency estimated from few doses,"[2]; compound concentrations:100 nM and 1000 nM (sheet 'Lestaurtinib' of Supplementary Table 1),run:Lestaurtinib_02624_R2,Plate:MR020",154 nM
same,potency estimated from few doses,"[2]; compound concentrations:100 nM and 1000 nM (sheet 'Lestaurtinib' of Supplementary Table 1),run:Lestaurtinib_02624_R3,Plate:MR020",149 nM
same,potency estimated from few doses,"[2]; compound concentrations:100 nM and 1000 nM (sheet 'Lestaurtinib' of Supplementary Table 1),run:Lestaurtinib_02724_R1,Plate:MR021",141 nM
same,potency estimated from few doses,"[2]; compound concentrations:100 nM and 1000 nM (sheet 'Lestaurtinib' of Supplementary Table 1),run:Lestaurtinib_02724_R2,Plate:MR021",113 nM
same,potency estimated from few doses,"[2]; compound concentrations:100 nM and 1000 nM (sheet 'Lestaurtinib' of Supplementary Table 1),run:Lestaurtinib_02724_R3,Plate:MR021",151 nM
same,potency estimated from few doses,"[2]; compound concentrations:100 nM and 1000 nM (sheet 'Lestaurtinib' of Supplementary Table 1),run:Lestaurtinib_02741_R1,Plate:MR023",92.6 nM
same,potency estimated from few doses,"[2]; compound concentrations:100 nM and 1000 nM (sheet 'Lestaurtinib' of Supplementary Table 1),run:Lestaurtinib_02741_R2,Plate:MR023",113 nM
same,potency estimated from few doses,"[2]; compound concentrations:100 nM and 1000 nM (sheet 'Lestaurtinib' of Supplementary Table 1),run:Lestaurtinib_02741_R3,Plate:MR023",130 nM
same,potency estimated from few doses,"[2]; compound concentrations:100 nM and 1000 nM (sheet 'Lestaurtinib' of Supplementary Table 1),run:Lestaurtinib_02748_R2,Plate:MR024",231 nM
same,potency estimated from few doses,"[2]; compound concentrations:100 nM and 1000 nM (sheet 'Lestaurtinib' of Supplementary Table 1),run:Lestaurtinib_02748_R3,Plate:MR024",190 nM
same,potency estimated from few doses,[2]; [4],175 nM
same,potency estimated from few doses,[2]; [5],218 nM
same,potency estimated from few doses,"[2]; compound concentrations:100 nM and 1000 nM (sheet 'Lestaurtinib' of Supplementary Table 1),run:Lestaurtinib_02765_R2,Plate:MR026",200 nM
same,potency estimated from few doses,"[2]; compound concentrations:100 nM and 1000 nM (sheet 'Lestaurtinib' of Supplementary Table 1),run:Lestaurtinib_02765_R3,Plate:MR026",115 nM
same,potency estimated from few doses,[2]; [6],183 nM
same,potency estimated from few doses,[2]; [7],143 nM
same,potency estimated from few doses,[2]; [8],180 nM
same,potency estimated from few doses,[2]; [9],440 nM
same,potency estimated from few doses,"[2]; compound concentrations:100 nM and 1000 nM (sheet 'Lestaurtinib' of Supplementary Table 1),run:Lestaurtinib_03172_R1,Plate:MR031",154 nM
same,potency estimated from few doses,[2]; [10],296 nM
same,potency estimated from few doses,"[2]; compound concentrations:100 nM and 1000 nM (sheet 'Lestaurtinib' of Supplementary Table 1),run:Lestaurtinib_03260_R1,Plate:MR033",161 nM
same,potency estimated from few doses,"[2]; compound concentrations:100 nM and 1000 nM (sheet 'Lestaurtinib' of Supplementary Table 1),run:Lestaurtinib_03260_R3,Plate:MR033",140 nM
same,potency estimated from few doses,"[3]; compound concentrations:100 nM and 1000 nM (sheet 'Lestaurtinib' of Supplementary Table 1),run:Lestaurtinib_02339_R1,Plate:MR001",329 nM
same,potency estimated from few doses,[3]; [11],231 nM
same,potency estimated from few doses,"[3]; compound concentrations:100 nM and 1000 nM (sheet 'Lestaurtinib' of Supplementary Table 1),run:Lestaurtinib_02364_R1,Plate:MR002",180 nM
same,potency estimated from few doses,[3]; [12],196 nM
